Reference: PubChem BioAssay (Tox21)
The source made the active and inactive calls. Unless noted, calls come from the whole dose curve; as a rule, active = well fitted curve in the direction sought with a large enough effect in the repeat runs; inconclusive = weak or mixed curves; inactive = no such curve, though single readings can be large; an effect the other way counts as inactive or inconclusive.

How the values were obtained:
[1] = qHTS assay for identifying genotoxic compounds that show differential cytotoxicity against isogenic chicken DT40 cell lines with known DNA damage response pathways - wild type cell line (AID 743012); note: nearly all actives have a fitted effect of over 60% in size; note: potency is the fitted concentration of half-maximal effect
How it was run: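 Viability by ATP luminescence (CellTiter-Glo, 30 min RT) after 40 h compound treatment at 37 C/5% CO2, using 300 parental DNA repair-proficient DT40 cells per well.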

[2] = qHTS assay for identifying genotoxic compounds that show differential cytotoxicity against isogenic chicken DT40 cell lines with known DNA damage response pathways - Rev3 mutant cell line (AID 743014); note: nearly all actives have a fitted effect of over 55% in size; note: potency is the fitted concentration of half-maximal effect
[3] = qHTS assay for identifying genotoxic compounds that show differential cytotoxicity against isogenic chicken DT40 cell lines with known DNA damage response pathways - Rad54/Ku70 mutant cell line (AID 743015); note: nearly all actives have a fitted effect of over 60% in size; note: potency is the fitted concentration of half-maximal effect
[4] = target: Androgen receptor (Homo sapiens) (UniProt P10275); experiment: qHTS assay to identify small molecule agonists of the androgen receptor (AR) signaling pathway using the MDA cell line (AID 743040; note: nearly all actives have a fitted effect of over 20% in size)
How it was run: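 Agonist activity is measured as luciferase luminescence in human MDA-kb2 cells whose MMTV reporter responds to both AR and GR. Compounds in DMSO incubate 16 h at 37C, 0% CO2, and ONE-Glo is read after 30 min.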

[5] = qHTS assay to identify small molecule antagonists of the androgen receptor (AR) signaling pathway using the MDA cell line - cell viability counter screen (AID 743041; note: nearly all actives have a fitted effect of over 45% in size; note: potency is the fitted concentration of half-maximal effect)
How it was run: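 qHTS viability read-out; MDA-kb2 AR-luc; R1881-stimulated; 16 h exposure at 37C, 0% CO2; CellTiter-Fluor, 30 min; fluorescence intensity.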

[6] = target: Androgen receptor (Homo sapiens) (UniProt P10275); experiment: qHTS assay to identify small molecule antagonists of the androgen receptor (AR) signaling pathway using the MDA cell line (AID 743042; note: nearly all actives have a fitted effect of over 55% in size; note: potency is the fitted concentration of half-maximal effect)
How it was run: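 MDA-kb2 cells (human breast carcinoma, stably carrying an MMTV-luciferase reporter responsive to AR and GR) were plated at 3,000 cells/well and preincubated 5 hr at 37C, then given compound plus R1881 agonist for 16 h. ONE-Glo luminescence was read.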

[7] = qHTS assay to identify small molecule antagonists of the thyroid receptor (TR) signaling pathway - cell viability counter screen (AID 743064); note: nearly all actives have a fitted effect of over 50% in size; note: potency is the fitted concentration of half-maximal effect
How it was run: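 Fluorescence from CellTiter-Fluor, added after 23.5 h exposure at 37 °C, reported viability of GH3.TRE-Luc cells co-treated with compound and 1 nM T3. Measured in the same wells as the luciferase TR readout.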

[8] = qHTS assay to identify small molecule antagonists of the thyroid receptor (TR) signaling pathway (AID 743065); note: nearly all actives have a fitted effect of over 55% in size; note: potency is the fitted concentration of half-maximal effect
How it was run: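 GH3.TRE-Luc rat pituitary cells carrying two TR response elements driving luciferase were plated for 4 h, given compound plus 1 nM T3 (final), and incubated 23.5 h at 37 C. ONE-Glo luminescence measured reporter inhibition; CellTiter-Fluor fluorescence tracked cytotoxicity.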

[9] = tested on: thyroid hormone receptor (rat, GH3 cells); experiment: qHTS assay to identify small molecule agonists of the thyroid receptor (TR) signaling pathway (AID 743066; calls by dose curve)
Aromatase (Homo sapiens) = Aromatase (Homo sapiens) (UniProt P11511); experiment: qHTS assay to identify aromatase inhibitors (AID 743083); note: nearly all actives have a fitted effect of over 55% in size; note: potency is the fitted concentration of half-maximal effect
[10] = qHTS assay to identify aromatase inhibitors - cell viability counter screen (AID 743084); note: potency is the fitted concentration of half-maximal effect
[11] = target: Androgen receptor (Homo sapiens) (UniProt P10275); experiment: qHTS assay to identify small molecule antagonists of the androgen receptor (AR) signaling pathway (AID 743035; active = well fitted inhibition curve with a large enough effect in the signal ratio in the repeat runs, not every such curve was filed as active; inconclusive = weak or mixed curves, or effect the other way; inactive = no such curve, though single readings can be large or run the other way; the % refers to the signal ratio)
How it was run: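 Antagonist mode: AR-bla HEK293 cells co-treated with test compounds and agonist R1881 for 16 h at 37C, 5% CO2. Beta-lactamase activity read as FRET fluorescence after 2 h room-temperature substrate loading.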

[12] = qHTS assay to identify small molecule antagonists of the estrogen receptor alpha (ER-alpha) signaling pathway - cell viability counter screen (AID 743074; calls by dose curve; note: nearly all actives have a fitted effect of over 45% in size; note: potency is the fitted concentration of half-maximal effect)
[13] = qHTS assay to identify small molecule antagonists of the estrogen receptor alpha (ER-alpha) signaling pathway using the BG1 cell line - cell viability counter screen (AID 743081);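 note: compound given together with 17beta-estradiol as the ER stimulus; nearly all actives have a fitted effect of over 45% in size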
[14] = target: Estrogen receptor (Homo sapiens) (UniProt P03372); experiment: qHTS assay to identify small molecule agonists of the estrogen receptor alpha (ER-alpha) signaling pathway (AID 743075; calls by dose curve; note: potency is the fitted concentration of half-maximal effect)
[15] = target: Estrogen receptor (Homo sapiens) (UniProt P03372); experiment: qHTS assay to identify small molecule agonists of the estrogen receptor alpha (ER-alpha) signaling pathway using the BG1 cell line (AID 743079); conditions: BG1Luc4E2 cells, ERE-luciferase agonist, 22 h; activation: at 70.3 µM (top of the series); note: nearly all actives have a fitted effect of over 20% in size
[16] = qHTS assay to identify small molecule antagonists of the estrogen receptor alpha (ER-alpha) signaling pathway using the BG1 cell line (AID 743080; calls by dose curve;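 note: BG1 cells stimulated with 17beta-estradiol alongside compound; nearly all actives have a fitted effect of over 25% in size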; note: potency is the fitted concentration of half-maximal effect); conditions: BG1Luc4E2 ERE-luciferase antagonist mode, luminescence; activity change, negative = inhibition: at 70.3 µM (top of the series)
How it was run: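 Readout is ONE-Glo luminescence, taken 30 min at room temperature after reagent addition, preceded by a CellTiter-Fluor viability read; BG1-Luc-4E2 cells had received compound and 17beta-estradiol for 21.5 h at 37 C.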

[17] = qHTS assay to identify small molecule antagonists of the androgen receptor (AR) signaling pathway - cell viability counter screen (AID 743033; note: nearly all actives have a fitted effect of over 45% in size; note: potency is the fitted concentration of half-maximal effect)
[18] = target: Estrogen receptor (Homo sapiens) (UniProt P03372); experiment: qHTS assay to identify small molecule antagonists of the estrogen receptor alpha (ER-alpha) signaling pathway (AID 743069; active = well fitted curve in the direction sought with a large enough effect in the signal ratio in the repeat runs, not every such curve was filed as active; inconclusive = weak or mixed curves, or effect the other way; inactive = no such curve, though single readings can be large or run the other way; the % refers to the signal ratio; note: potency is the fitted concentration of half-maximal effect)
How it was run: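 Screening used a UAS-driven beta-lactamase reporter integrated into HEK293 cells expressing ER-alpha, stimulated with 17beta-estradiol alongside test compounds over 18 hr at 37C; signal came from LiveBLAzer B/G FRET fluorescence.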
% is set by controls: 0 for no effect and ±100 for the full control effect.

Chain of Androgen receptor (Homo sapiens) (P10275 whole entry, looked up): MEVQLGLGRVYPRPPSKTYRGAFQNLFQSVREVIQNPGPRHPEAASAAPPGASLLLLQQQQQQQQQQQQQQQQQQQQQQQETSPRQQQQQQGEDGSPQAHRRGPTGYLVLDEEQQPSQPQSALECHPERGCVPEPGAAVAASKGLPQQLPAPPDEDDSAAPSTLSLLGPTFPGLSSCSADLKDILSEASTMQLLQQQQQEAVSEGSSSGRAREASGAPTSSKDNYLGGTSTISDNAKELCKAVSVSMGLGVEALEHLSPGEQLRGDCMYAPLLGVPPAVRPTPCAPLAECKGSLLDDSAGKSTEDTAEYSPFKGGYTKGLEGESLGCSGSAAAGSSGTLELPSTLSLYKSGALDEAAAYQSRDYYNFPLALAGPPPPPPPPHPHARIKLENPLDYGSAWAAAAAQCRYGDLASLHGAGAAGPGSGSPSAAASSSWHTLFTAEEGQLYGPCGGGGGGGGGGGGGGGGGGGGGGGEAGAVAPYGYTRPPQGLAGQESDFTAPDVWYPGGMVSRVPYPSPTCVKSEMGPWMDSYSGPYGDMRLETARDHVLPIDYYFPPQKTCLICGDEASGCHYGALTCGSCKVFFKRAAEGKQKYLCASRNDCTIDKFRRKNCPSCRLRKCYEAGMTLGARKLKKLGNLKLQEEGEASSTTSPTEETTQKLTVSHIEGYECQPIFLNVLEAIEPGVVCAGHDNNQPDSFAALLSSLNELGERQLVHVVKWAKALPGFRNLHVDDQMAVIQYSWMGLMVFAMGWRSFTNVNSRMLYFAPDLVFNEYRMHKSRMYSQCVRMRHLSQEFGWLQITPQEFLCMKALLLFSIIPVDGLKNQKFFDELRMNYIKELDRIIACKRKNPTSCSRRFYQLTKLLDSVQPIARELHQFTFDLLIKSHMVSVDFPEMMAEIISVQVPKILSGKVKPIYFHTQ
Chain of Estrogen receptor (Homo sapiens) (P03372 whole entry, looked up): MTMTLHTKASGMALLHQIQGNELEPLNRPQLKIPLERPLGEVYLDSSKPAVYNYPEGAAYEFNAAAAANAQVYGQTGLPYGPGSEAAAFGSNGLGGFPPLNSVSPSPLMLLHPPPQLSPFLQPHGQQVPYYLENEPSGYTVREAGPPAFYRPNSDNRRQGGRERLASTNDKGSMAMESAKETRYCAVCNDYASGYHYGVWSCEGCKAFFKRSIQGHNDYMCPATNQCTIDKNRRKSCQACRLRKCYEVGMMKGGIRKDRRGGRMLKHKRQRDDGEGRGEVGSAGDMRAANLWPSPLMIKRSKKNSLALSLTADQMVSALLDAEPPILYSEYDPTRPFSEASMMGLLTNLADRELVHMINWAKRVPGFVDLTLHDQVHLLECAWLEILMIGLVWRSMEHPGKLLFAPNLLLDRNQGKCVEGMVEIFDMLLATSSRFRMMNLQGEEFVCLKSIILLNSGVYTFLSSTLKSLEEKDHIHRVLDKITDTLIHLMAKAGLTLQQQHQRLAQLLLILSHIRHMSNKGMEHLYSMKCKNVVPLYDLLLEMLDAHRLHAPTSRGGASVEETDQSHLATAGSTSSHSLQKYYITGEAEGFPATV
Chain of Aromatase (Homo sapiens) (P11511 whole entry, looked up): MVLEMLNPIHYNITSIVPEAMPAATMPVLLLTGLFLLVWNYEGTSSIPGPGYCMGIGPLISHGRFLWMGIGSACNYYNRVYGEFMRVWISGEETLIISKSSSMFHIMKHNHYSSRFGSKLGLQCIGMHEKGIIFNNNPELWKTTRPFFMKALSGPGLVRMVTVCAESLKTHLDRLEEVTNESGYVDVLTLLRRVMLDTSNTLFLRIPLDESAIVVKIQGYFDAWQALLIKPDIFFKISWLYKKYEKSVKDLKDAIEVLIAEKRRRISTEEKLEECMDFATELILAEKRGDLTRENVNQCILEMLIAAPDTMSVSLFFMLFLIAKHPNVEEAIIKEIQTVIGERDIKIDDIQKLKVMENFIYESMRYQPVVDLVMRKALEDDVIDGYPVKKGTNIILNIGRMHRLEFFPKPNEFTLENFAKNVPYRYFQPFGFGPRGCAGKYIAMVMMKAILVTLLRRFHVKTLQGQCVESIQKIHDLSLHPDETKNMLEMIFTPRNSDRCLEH

## CCC(C)c1cc([N+](=O)[O-])cc([N+](=O)[O-])c1OC(=O)OC(C)C (stereo not given)
[1]
  Potency: 30.6 µM (active)
[2]
  Potency: 48.6 µM (active)
[3]
  Potency: 30.6 µM (active)
[4]
  Potency: inactive
[5]
  Potency: 54.5 µM (active)
[6]
  Potency: 27.3 µM (active)
[7]
  Potency: 48.6 µM (active)
[8]
  Potency: 21.7 µM (active)
[9]
  Potency: inactive
Aromatase (Homo sapiens)
  Potency: 61.1 µM (active)
[10]
  Potency: 54.5 µM (active)

## Cc1c(C(=O)O)cccc1[N+](=O)[O-]
[1]
  Potency: 62.1 µM (active)
[11]
  Potency: inactive
[4]
  Potency: inactive
[5]
  Potency: inactive
[7]
  Potency: inactive
[8]
  Potency: inactive
[9]
  Potency: inactive
[12]
  Potency: inactive
[13]
  Potency: inactive
Aromatase (Homo sapiens)
  Potency: inactive
[10]
  Potency: inactive

## CN1CCN(C2Cc3ccccc3Sc3ccc(Cl)cc32)CC1 (stereo not given)
[1]
  Potency: 5.96 µM (active)
[2]
  Potency: 6.68 µM (active)
[3]
  Potency: 9.44 µM (active)
[4]
  Potency: inactive
[6]
  Potency: inactive
[7]
  Potency: 9.44 µM (active)
[8]
  Potency: 9.44 µM (active)
[14]
  Potency: inactive
[15]
  Potency: inactive
[16]
  Potency: inactive
[13]
  Potency: inactive

## CC(O)C#CC(C)O (stereo not given)
[2]
  Potency: 7.62 µM (active)
[3]
  Potency: 10.8 µM (active)
[17]
  Potency: 48.5 µM (active)
[5]
  Potency: inactive
[9]
  Potency: inactive
[12]
  Potency: inactive
[14]
  Potency: inactive
[15]
  Potency: inactive
[13]
  Potency: inactive
[10]
  Potency: 30.3 µM (active)

## CCN1CCN(c2cc(-c3ccc(F)cc3)c3c(n2)CCCCCC3)CC1
[3]
  Potency: inactive
[17]
  Potency: inactive
[11]
  Potency: inactive
[4]
  Potency: inactive
[5]
  Potency: inactive
[6]
  Potency: inactive
[7]
  Potency: 13.3 µM (active)
[8]
  Potency: 18.8 µM (active)
[9]
  Potency: inactive
[12]
  Potency: inactive
Aromatase (Homo sapiens)
  Potency: inactive
[10]
  Potency: inactive

## CCCCCCCCCCOCC(O)CN (stereo not given)
[1]
  Potency: 4.73 µM (active)
[2]
  Potency: 6.68 µM (active)
[3]
  Potency: 7.5 µM (active)
[17]
  Potency: inactive
[4]
  Potency: inactive
[7]
  Potency: 5.96 µM (active)
[8]
  Potency: 9.44 µM (active)
[18]
  Potency: inactive
[12]
  Potency: inactive
[15]
  Potency: inactive
[16]
  Potency: inactive
[13]
  Potency: inactive
Aromatase (Homo sapiens)
  Potency: 33.5 µM (active)

## CCN(CC)CCOc1ccc(C(O)(Cc2ccc(Cl)cc2)c2ccc(C)cc2)cc1 (stereo not given)
[1]
  Potency: 2.11 µM (active)
[2]
  Potency: 2.11 µM (active)
[3]
  Potency: 2.98 µM (active)
[17]
  Potency: 16.9 µM (active)
[7]
  Potency: 7.5 µM (active)
[8]
  Potency: 7.5 µM (active)
[18]
  Potency: 23.9 µM [inconclusive] (active)
[14]
  Potency: inactive
[16]
  Potency: inactive
[13]
  Potency: inactive
Aromatase (Homo sapiens)
  Potency: 29.8 µM (active)
[10]
  Potency: inactive

## CN(C)c1ccc(N=Nc2ccccc2C(=O)O)cc1
[2]
  Potency: inactive
[17]
  Potency: inactive
[5]
  Potency: inactive
[7]
  Potency: 15.4 µM (active)
[9]
  Potency: inactive
[14]
  Potency: inactive
[16]
  Potency: inactive
Aromatase (Homo sapiens)
  Potency: 54.5 µM (active)
[10]
  Potency: 24.3 µM (active)

## C=C1C(C)(C)[C@@]2(Cl)C(Cl)[C@]1(Cl)C(Cl)(Cl)C2(Cl)Cl (stereo not given in full)
[1]
  Potency: 47.7 µM (active)
[2]
  Potency: 6.73 µM (active)
[3]
  Potency: 23.9 µM (active)
[4]
  Potency: inactive
[5]
  Potency: inactive
[6]
  Potency: inactive
[7]
  Potency: 26.8 µM (active)
[9]
  Potency: inactive
[13]
  Potency: inactive
Aromatase (Homo sapiens)
  Potency: 60 µM (active)

## O=C(c1ccccc1)c1cc(Cl)ccc1O
[1]
  Potency: inactive
[2]
  Potency: inactive
[3]
  Potency: inactive
[5]
  Potency: inactive
[8]
  Potency: inactive
[9]
  Potency: inactive
[12]
  Potency: inactive
[14]
  Potency: 58.5 µM [activator] (active)
[15]
  activation: 22.1% (active)
[16]
  Potency: inactive
[13]
  Potency: inactive
[10]
  Potency: inactive

## N#CSCSc1nc2ccccc2s1
[1]
  Potency: 0.864 µM (active)
[2]
  Potency: 0.969 µM (active)
[3]
  Potency: 0.969 µM (active)
[17]
  Potency: 13.8 µM (active)
[4]
  Potency: inactive
[7]
  Potency: 1.54 µM (active)
[8]
  Potency: 0.864 µM (active)
[14]
  Potency: inactive
[15]
  Potency: inactive
[13]
  Potency: inactive
Aromatase (Homo sapiens)
  Potency: 15.4 µM (active)
[10]
  Potency: 27.3 µM (active)

## COc1ccc2sc(C(=O)Nc3nnn[nH]3)c(OC(C)C)c2c1
[2]
  Potency: 27.2 µM (active)
[3]
  Potency: 17.2 µM (active)
[17]
  Potency: 24.5 µM (active)
[7]
  Potency: 7.66 µM (active)
[14]
  Potency: inactive
[16]
  Potency: 54.3 µM (active)
[13]
  Potency: inactive
[10]
  Potency: inactive

## C[n+]1c2cc(N)ccc2cc2ccc(N)cc21 (tested in a mixture with another compound)
[2]
  Potency: 1.68 µM (active)
[3]
  Potency: 2.66 µM (active)
[4]
  Potency: inactive
[12]
  Potency: inactive
Aromatase (Homo sapiens)
  Potency: 18.8 µM (active)

## C/C=C/C(=O)Oc1c(CCCCCC(C)C)cc([N+](=O)[O-])cc1[N+](=O)[O-]
[1]
  Potency: 3.44 µM (active)
[2]
  Potency: 3.44 µM (active)
[3]
  Potency: 2.43 µM (active)
[17]
  Potency: 7.76 µM (active)
[5]
  Potency: 7.7 µM (active)
[7]
  Potency: 12.2 µM (active)
[8]
  Potency: 3.86 µM (active)
[9]
  Potency: inactive
[18]
  Potency: 4.9 µM [inconclusive] (active)
Aromatase (Homo sapiens)
  Potency: 15.4 µM (active)
[10]
  Potency: 21.7 µM (active)

## CC(C)(C)c1cc(/C=C2\SC(=N)NC2=O)cc(C(C)(C)C)c1O
[1]
  Potency: 43.3 µM (active)
[2]
  Potency: 61.1 µM (active)
[3]
  Potency: 17.2 µM (active)
[17]
  Potency: 49 µM (active)
[7]
  Potency: 21.7 µM (active)
[12]
  Potency: 54.9 µM (active)
[13]
  Potency: inactive

## CCOC(=O)C1=C(C)NC(C)=C(C(=O)OCC)C1c1ccccc1/C=C/C(=O)OC(C)(C)C
[1]
  Potency: 2.66 µM (active)
[2]
  Potency: 3.76 µM (active)
[3]
  Potency: 5.96 µM (active)
[17]
  Potency: inactive
[4]
  Potency: inactive
[5]
  Potency: inactive
[7]
  Potency: 13.3 µM (active)
[8]
  Potency: 10.6 µM (active)
[12]
  Potency: inactive
[14]
  Potency: 6.74 µM [fluorescent] (active)
[16]
  Potency: 33.5 µM (active)
[13]
  Potency: inactive
[10]
  Potency: inactive

## O=C(NO)c1ccccc1
[2]
  Potency: 44.9 µM (active)
[3]
  Potency: 50.4 µM (active)
[4]
  Potency: inactive
[5]
  Potency: inactive
[6]
  Potency: inactive
[7]
  Potency: 26 µM (active)
[8]
  Potency: 41.2 µM (active)
Aromatase (Homo sapiens)
  Potency: inactive
